Targets with a hit are over-represented here; the source holds about 7,900 in all. About 0.6% of all pairs of compound and target were hits. Unmarked numbers belong to inactive results.
compound: C[C@H](Nc1ncnc2nc[nH]c12)c1cc2cccc(Cl)c2c(=O)n1-c1ccccc1 [duvelisib]; assay: log2 fold change, soluble protein after heating vs DMSO (PISA); higher = thermal stabilisation; K562 cells, 10 uM, 30 min; active = over 0.2 and 3.5 SD of the protein, either way, in both replicates (recomputed)
In short: (§1)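 K562 cells at 2×10^6 cells/mL were treated for 30 min with 10 μM compound, and aliquots were heated for 3 min over 48°C-58°C before pooling. Extraction used PBS with 0.5% NP-40 at 4°C, and soluble protein was the supernatant after 21,000xg for 90 min, measured by TMTpro 16plex LC-MS/MS with channel sums equalised. Thermal stability values, relative to control samples and from duplicates, are log2 fold changes.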

Sequence of UniProt O14757 (O14757 whole entry, looked up): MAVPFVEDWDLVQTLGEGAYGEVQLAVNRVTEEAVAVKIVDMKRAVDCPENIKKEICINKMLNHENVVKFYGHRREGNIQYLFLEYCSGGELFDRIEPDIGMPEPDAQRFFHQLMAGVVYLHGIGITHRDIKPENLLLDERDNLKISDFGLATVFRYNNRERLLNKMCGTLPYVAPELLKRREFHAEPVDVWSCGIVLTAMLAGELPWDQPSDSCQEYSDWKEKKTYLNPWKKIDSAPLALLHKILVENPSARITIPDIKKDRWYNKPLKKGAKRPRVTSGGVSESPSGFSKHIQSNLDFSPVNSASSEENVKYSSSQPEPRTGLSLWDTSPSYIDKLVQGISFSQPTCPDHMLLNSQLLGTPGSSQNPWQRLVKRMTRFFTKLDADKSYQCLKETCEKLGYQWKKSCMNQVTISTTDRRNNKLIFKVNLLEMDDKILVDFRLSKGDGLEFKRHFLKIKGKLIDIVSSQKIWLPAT
Sequence of UniProt P50750 (P50750 whole entry, looked up): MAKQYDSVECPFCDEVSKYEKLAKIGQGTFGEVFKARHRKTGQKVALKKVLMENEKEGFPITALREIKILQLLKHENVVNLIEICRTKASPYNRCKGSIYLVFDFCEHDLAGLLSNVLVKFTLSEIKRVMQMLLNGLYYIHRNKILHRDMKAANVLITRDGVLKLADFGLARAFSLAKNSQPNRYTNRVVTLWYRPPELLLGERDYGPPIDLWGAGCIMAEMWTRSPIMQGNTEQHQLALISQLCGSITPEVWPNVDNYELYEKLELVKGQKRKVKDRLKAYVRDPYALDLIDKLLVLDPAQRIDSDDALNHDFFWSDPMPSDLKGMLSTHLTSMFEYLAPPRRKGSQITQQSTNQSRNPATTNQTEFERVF
Sequence of UniProt Q96JM3 (Q96JM3 whole entry, looked up): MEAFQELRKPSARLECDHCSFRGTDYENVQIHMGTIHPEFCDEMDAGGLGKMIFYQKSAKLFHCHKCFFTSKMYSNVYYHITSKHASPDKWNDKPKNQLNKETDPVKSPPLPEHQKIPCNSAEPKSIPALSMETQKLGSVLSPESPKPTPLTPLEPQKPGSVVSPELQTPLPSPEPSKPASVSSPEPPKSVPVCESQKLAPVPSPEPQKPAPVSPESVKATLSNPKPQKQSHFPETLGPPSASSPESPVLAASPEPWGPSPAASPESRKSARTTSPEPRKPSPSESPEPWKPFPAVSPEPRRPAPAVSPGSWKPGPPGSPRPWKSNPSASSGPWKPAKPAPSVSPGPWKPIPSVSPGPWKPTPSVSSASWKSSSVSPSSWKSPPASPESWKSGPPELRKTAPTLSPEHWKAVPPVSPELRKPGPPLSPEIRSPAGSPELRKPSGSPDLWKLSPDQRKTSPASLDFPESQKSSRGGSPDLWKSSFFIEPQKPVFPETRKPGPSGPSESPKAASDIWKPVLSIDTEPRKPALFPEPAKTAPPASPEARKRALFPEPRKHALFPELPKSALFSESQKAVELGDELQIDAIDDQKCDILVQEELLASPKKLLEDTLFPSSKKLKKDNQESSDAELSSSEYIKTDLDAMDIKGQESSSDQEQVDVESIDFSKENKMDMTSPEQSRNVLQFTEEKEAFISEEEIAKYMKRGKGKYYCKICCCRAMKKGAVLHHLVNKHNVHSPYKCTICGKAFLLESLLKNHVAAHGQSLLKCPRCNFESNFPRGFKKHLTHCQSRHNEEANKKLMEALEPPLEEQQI
Sequence of UniProt Q16740 (Q16740 whole entry, looked up): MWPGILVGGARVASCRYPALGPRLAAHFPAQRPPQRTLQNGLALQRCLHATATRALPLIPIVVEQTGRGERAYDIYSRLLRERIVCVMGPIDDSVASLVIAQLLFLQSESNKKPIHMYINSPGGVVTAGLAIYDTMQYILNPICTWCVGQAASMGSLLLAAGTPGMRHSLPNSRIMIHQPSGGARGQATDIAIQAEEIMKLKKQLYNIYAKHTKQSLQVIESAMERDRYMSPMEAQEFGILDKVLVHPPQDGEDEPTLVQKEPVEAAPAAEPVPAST
Sequence of UniProt Q9UKF6 (Q9UKF6 whole entry, looked up): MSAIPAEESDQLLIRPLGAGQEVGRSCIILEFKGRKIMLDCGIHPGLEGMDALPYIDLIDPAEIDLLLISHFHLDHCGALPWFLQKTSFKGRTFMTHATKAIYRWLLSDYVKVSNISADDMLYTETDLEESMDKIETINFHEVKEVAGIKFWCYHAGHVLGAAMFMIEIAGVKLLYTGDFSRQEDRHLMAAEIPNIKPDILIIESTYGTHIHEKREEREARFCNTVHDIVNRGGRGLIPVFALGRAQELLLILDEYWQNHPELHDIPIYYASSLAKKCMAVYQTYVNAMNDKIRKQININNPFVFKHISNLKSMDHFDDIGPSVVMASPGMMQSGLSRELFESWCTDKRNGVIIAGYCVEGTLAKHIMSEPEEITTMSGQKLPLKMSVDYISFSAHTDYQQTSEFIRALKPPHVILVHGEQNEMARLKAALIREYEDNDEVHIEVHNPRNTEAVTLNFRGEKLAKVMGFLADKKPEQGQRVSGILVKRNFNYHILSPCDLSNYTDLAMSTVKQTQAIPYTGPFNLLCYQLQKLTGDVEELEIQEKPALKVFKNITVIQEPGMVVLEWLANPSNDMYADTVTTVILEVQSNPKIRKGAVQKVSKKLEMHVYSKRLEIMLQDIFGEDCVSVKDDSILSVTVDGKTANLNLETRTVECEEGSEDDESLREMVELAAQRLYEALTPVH
Sequence of UniProt P61024 (P61024 whole entry, looked up): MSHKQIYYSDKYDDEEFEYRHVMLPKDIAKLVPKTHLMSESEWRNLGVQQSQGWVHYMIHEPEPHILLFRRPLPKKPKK
Sequence of UniProt Q86X83 (Q86X83 whole entry, looked up): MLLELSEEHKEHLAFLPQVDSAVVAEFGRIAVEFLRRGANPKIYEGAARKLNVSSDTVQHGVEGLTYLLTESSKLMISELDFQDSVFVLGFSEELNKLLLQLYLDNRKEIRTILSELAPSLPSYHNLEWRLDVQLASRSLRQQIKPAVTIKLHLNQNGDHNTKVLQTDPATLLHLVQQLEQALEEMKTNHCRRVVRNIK
Sequence of UniProt Q9HAW4 (Q9HAW4 whole entry, looked up): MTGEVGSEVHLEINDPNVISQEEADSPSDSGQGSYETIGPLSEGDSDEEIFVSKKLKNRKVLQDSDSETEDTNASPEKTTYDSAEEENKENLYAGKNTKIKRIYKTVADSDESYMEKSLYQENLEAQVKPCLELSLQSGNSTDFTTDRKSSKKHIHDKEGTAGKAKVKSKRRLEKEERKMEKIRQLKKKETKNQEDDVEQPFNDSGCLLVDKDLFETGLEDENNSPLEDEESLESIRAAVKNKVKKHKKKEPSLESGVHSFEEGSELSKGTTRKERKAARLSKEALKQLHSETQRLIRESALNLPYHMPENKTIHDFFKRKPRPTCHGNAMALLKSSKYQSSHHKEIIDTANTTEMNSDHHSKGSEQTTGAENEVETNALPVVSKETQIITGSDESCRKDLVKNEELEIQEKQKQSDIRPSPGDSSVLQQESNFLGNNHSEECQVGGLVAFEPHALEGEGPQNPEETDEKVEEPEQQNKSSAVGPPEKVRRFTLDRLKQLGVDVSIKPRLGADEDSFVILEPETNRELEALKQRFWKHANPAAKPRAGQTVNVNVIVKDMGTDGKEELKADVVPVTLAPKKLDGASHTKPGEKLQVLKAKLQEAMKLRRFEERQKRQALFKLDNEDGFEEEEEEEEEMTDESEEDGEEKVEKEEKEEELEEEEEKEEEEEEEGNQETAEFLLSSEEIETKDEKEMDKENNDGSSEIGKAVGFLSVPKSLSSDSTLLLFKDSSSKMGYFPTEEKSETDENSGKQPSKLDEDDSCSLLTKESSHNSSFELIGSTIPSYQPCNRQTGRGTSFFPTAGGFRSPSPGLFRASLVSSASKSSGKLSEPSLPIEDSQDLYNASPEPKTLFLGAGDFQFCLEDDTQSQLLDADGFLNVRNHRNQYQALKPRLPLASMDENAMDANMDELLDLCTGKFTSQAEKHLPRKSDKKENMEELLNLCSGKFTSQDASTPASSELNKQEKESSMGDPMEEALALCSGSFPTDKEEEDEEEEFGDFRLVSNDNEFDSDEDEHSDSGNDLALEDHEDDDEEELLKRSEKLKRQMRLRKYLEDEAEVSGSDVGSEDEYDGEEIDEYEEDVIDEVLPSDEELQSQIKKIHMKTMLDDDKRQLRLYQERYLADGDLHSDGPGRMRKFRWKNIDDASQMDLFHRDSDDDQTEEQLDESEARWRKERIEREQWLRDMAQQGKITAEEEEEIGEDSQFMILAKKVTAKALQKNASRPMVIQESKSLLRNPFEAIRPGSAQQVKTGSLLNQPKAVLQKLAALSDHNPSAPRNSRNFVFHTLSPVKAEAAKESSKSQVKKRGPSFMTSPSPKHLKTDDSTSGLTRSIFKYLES
Sequence of UniProt Q9P0B6 (Q9P0B6 whole entry, looked up): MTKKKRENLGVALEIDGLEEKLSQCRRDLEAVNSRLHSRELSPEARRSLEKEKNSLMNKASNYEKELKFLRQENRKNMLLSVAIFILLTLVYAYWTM
Sequence of UniProt Q13137 (Q13137 whole entry, looked up): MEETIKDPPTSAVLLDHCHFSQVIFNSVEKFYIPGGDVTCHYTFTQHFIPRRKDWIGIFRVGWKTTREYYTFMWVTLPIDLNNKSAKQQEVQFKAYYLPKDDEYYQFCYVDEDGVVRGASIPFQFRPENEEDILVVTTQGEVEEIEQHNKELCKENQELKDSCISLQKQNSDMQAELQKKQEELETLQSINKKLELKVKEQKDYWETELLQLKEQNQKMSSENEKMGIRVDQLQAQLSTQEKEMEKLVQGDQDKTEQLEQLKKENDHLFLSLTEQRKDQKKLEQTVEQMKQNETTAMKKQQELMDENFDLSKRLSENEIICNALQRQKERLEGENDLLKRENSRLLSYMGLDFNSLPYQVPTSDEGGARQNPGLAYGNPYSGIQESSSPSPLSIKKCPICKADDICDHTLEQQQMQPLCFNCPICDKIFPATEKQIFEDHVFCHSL
Sequence of UniProt Q5JTJ3 (Q5JTJ3 whole entry, looked up): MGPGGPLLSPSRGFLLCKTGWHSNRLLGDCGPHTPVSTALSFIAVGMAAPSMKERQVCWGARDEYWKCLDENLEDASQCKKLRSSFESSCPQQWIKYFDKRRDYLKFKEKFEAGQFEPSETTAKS

Question: Which log2 fold change does the source give for CKS1B (UniProt P61024) here?
Answer: The log2 fold change was 0.022.

Question: Which log2 fold change does the source give for CHEK1 (UniProt O14757) here?
Answer: Its log2 fold change is 0.059.

Question: For CLPP (UniProt Q16740), which log2 fold change is on record?
Answer: The log2 fold change was 0.006.

Question: Which log2 fold change does the source give for CDK9 isoform 2 (UniProt P50750) here?
Answer: The log2 fold change was -0.076.

Question: CHAMP1 (UniProt Q96JM3) was tested. Which log2 fold change did it give?
Answer: Its log2 fold change is -0.076.

Question: With CCDC167 (UniProt Q9P0B6) as the target, how does the log2 fold change read?
Answer: The log2 fold change was 0.263.

Question: For CALCOCO2 isoform 4 (UniProt Q13137), which log2 fold change is on record?
Answer: The log2 fold change was 0.042.

Question: How did the log2 fold change turn out when CPSF3 (UniProt Q9UKF6) was run?
Answer: Its log2 fold change is 0.011.

Question: With CLASP2 isoform 3 (UniProt O75122) as the target, how does the log2 fold change read?
Answer: The log2 fold change was 0.047.

Question: CLSPN (UniProt Q9HAW4) was tested. Which log2 fold change did it give?
Answer: Its log2 fold change is -0.045.

Question: COMMD2 (UniProt Q86X83) was tested. Which log2 fold change did it give?
Answer: Its log2 fold change is 0.097.

Question: Which log2 fold change does the source give for CLCN3 (UniProt P51790) here?
Answer: The log2 fold change was 0.046.

Question: How did the log2 fold change turn out when CCNK isoform 4 (UniProt O75909) was run?
Answer: Its log2 fold change is -0.06.

compound: Cc1cc(Nc2cc(CN3CCOCC3)c3nc(C)c(Cc4ccc(Cl)cc4F)n3n2)n[nH]1 [gandotinib]; assay: as above
In short: as §1

Question: C9orf64 (UniProt Q5T6V5) was tested. Which log2 fold change did it give?
Answer: The log2 fold change was -0.128.

Question: With CELF2 isoform 3 (UniProt O95319) as the target, how does the log2 fold change read?
Answer: The log2 fold change was -0.027.

Question: Which log2 fold change does the source give for CAMSAP1 isoform 3 (UniProt Q5T5Y3) here?
Answer: Its log2 fold change is -0.039.

Question: With CNOT4 isoform 6 (UniProt O95628) as the target, how does the log2 fold change read?
Answer: The log2 fold change was -0.005.

Question: CSTF2 (UniProt P33240) was tested. Which log2 fold change did it give?
Answer: The log2 fold change was 0.048.

Question: With CBX5 (UniProt P45973) as the target, how does the log2 fold change read?
Answer: Its log2 fold change is -0.015.

Question: How did the log2 fold change turn out when CHD3 isoform 3 (UniProt Q12873) was run?
Answer: The log2 fold change was 0.237.

Question: For CCDC9 (UniProt Q9Y3X0), which log2 fold change is on record?
Answer: Its log2 fold change is 0.194.

Question: Which log2 fold change does the source give for CHERP (UniProt Q8IWX8) here?
Answer: Its log2 fold change is -0.047.

Question: For COQ9 (UniProt O75208), which log2 fold change is on record?
Answer: Its log2 fold change is -0.029.

Question: Which log2 fold change does the source give for CPQ (UniProt Q9Y646) here?
Answer: The log2 fold change was 0.055.

Question: How did the log2 fold change turn out when CD81 (UniProt P60033) was run?
Answer: Its log2 fold change is 0.019.

Question: Which log2 fold change does the source give for CDK6 (UniProt Q00534) here?
Answer: Its log2 fold change is -0.009.

Question: With CHMP4C (UniProt Q96CF2) as the target, how does the log2 fold change read?
Answer: The log2 fold change was 0.073.

Question: Which log2 fold change does the source give for CHAC2 (UniProt Q8WUX2) here?
Answer: Its log2 fold change is -0.014.

Question: Which log2 fold change does the source give for CSNK2B (UniProt P67870) here?
Answer: Its log2 fold change is -0.027.

Question: With CBR1 (UniProt P16152) as the target, how does the log2 fold change read?
Answer: The log2 fold change was 0.034.

Question: How did the log2 fold change turn out when CRKL (UniProt P46109) was run?
Answer: The log2 fold change was -0.027.

Question: CHD4 isoform 2 (UniProt Q14839) was tested. Which log2 fold change did it give?
Answer: Its log2 fold change is -0.009.

Question: How did the log2 fold change turn out when COA6 isoform 2 (UniProt Q5JTJ3) was run?
Answer: The log2 fold change was 0.082.

Question: For CNDP2 (UniProt Q96KP4), which log2 fold change is on record?
Answer: The log2 fold change was 0.072.

Question: Which log2 fold change does the source give for CETN2 (UniProt P41208) here?
Answer: The log2 fold change was 0.041.

Question: Which log2 fold change does the source give for CAMKK2 (UniProt Q96RR4) here?
Answer: The log2 fold change was -0.221.

Question: How did the log2 fold change turn out when CKS1B (UniProt P61024) was run?
Answer: The log2 fold change was 0.

Question: With CHEK1 (UniProt O14757) as the target, how does the log2 fold change read?
Answer: The log2 fold change was -0.122.

Question: With CLPP (UniProt Q16740) as the target, how does the log2 fold change read?
Answer: Its log2 fold change is 0.008.

Question: With CDK9 isoform 2 (UniProt P50750) as the target, how does the log2 fold change read?
Answer: Its log2 fold change is -0.054.

Question: Which log2 fold change does the source give for CHAMP1 (UniProt Q96JM3) here?
Answer: The log2 fold change was -0.046.

Question: Which log2 fold change does the source give for CCDC167 (UniProt Q9P0B6) here?
Answer: Its log2 fold change is 0.181.

Question: Which log2 fold change does the source give for CALCOCO2 isoform 4 (UniProt Q13137) here?
Answer: The log2 fold change was 0.071.

Question: With CPSF3 (UniProt Q9UKF6) as the target, how does the log2 fold change read?
Answer: The log2 fold change was -0.052.

Question: How did the log2 fold change turn out when CLASP2 isoform 3 (UniProt O75122) was run?
Answer: Its log2 fold change is -0.314 (active).

Question: How did the log2 fold change turn out when CLSPN (UniProt Q9HAW4) was run?
Answer: Its log2 fold change is 0.047.

Question: How did the log2 fold change turn out when COMMD2 (UniProt Q86X83) was run?
Answer: Its log2 fold change is -0.029.

Question: With CLCN3 (UniProt P51790) as the target, how does the log2 fold change read?
Answer: The log2 fold change was -0.062.

Question: How did the log2 fold change turn out when CCNK isoform 4 (UniProt O75909) was run?
Answer: The log2 fold change was 0.324 (active).

Source: the supplement of paper PMC10849652
